# Screens as filed in PubChem BioAssay.
# ALR inh: human ALR oxidase inhibition via reduced H2O2; purified ALR, DTT oxidation, H2O2 HRP-luminol luminescence; 3.8% of 290,000 active; inhibition, % (concentration not given with the values);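 active means mean replicate inhibition above about 79%, with every replicate also reaching it, limit read from the data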
# rCAG binder: r(CAG) repeat RNA binding; 1.3% of 370,000 active; inhibition, % at 3 µM; AID 651821; TO-PRO-1 dye displacement fluorescence;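 active means inhibition above the plate cutoff, the mean of all test compounds on that plate plus 3 SD, cut at about 35% in these data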;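 further: 0% = DMSO alone and 100% = 100 µM mitoxantrone as full dye displacement; higher means more dye released from RNA so lower well fluorescence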
# PRMT1 inh: blocks human protein arginine methyltransferase 1 | recombinant PRMT1, activity-based probe fluorescence polarization | inhibition, % at 2.79 µM | 1.3% of 370,000 active | AID 652257 | Q99873;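 active means inhibition above about 21% made by adding two undisclosed values, limit read from the data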
# Rtt109 HAT inh: C. albicans Rtt109 histone acetyltransferase inhibition | inhibition, % at 34.9 µM | 0.16% of 330,000 active | purified Rtt109/Vps75, ThioGlo CoA-SH fluorescence, 4 h | AID 540336 | Q5AAJ8;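 active means inhibition of at least 50% in every replicate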
# ABHD5-PLIN5 inh: inhibitors of human ABHD5-perilipin-5 interaction; AID 602281; inhibition, % at 4 µM; Q00G26+Q8WTS1; Split G. princeps luciferase complementation, luminescence, 4 h; 0.78% of 360,000 active;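 active means inhibition above the mean inhibition across every tested compound plus 3 SD, cut at about 22% in these data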;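 further: 0% = DMSO only wells and the 100% control is not disclosed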
# LANA-H2A inh: blocks KSHV LANA binding to histone H2A/H2B; inhibition, % (no concentration beside the values); cell-free LANA-H2A/H2B peptide, fluorescence polarization; Q9QR71; 0.6% of 320,000 active; in the data active means inhibition mostly above about 10%, no sharp cut-off; inactive means mostly below about 6.7%
# ABHD5-PLIN5 conf: confirmation of human ABHD5-PLIN5 interaction inhibitors; shares compounds with ABHD5-PLIN5 inh; biochemical ABHD5-PLIN5 interaction, luminescence; inhibition, % at 4 µM; 67% of 2,200 active; in the data active means inhibition above about 23%;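 further: 0% = DMSO vehicle wells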
# HNF4 counter: HNF4 split-luciferase signal hit, counter-screen. shares compounds with ABHD5-PLIN5 inh. HNF4 dimerization, luminescence, biochemical. inhibition, % at 4 µM. 77% of 2,200 active;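 active means mean inhibition across replicate wells exceeding the computed hit threshold, cut at about 13% in these data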;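 further: light from luciferase halves that rejoin when HNF4 fusion proteins dimerize; 0% = DMSO only wells and the 100% control is not given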
# Target sequence (P41235 whole entry, looked up, the tested form may be a part): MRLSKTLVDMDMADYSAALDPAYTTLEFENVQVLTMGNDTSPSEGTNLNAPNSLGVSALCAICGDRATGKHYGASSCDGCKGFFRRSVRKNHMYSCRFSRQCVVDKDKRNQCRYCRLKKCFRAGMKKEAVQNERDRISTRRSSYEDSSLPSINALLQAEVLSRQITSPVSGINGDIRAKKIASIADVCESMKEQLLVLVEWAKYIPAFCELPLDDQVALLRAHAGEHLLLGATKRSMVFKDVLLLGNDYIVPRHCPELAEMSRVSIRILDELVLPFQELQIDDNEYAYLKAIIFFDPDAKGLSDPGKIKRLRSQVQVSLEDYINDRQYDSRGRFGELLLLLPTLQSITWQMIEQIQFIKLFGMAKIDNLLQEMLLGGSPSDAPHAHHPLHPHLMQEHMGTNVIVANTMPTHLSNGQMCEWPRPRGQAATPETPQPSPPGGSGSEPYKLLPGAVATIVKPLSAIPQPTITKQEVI
# * hit, by the source's call; · = no result given. In the library only some 5.9% were active in any assay of this set; here they are far more common.
SMILES,ALR inh,rCAG binder,PRMT1 inh,Rtt109 HAT inh,ABHD5-PLIN5 inh,LANA-H2A inh,ABHD5-PLIN5 conf,HNF4 counter
C#CCOCCOCCOCCNc1nc(N2CCN(C(=O)CCCCCCCCCCNC(=O)[C@H]([C@@H](C)CC)n3cc(CCCCN=C(N)N)nn3)CC2)nc(N2CCN(C(=O)CCCCCCCCCCNC(=O)[C@H](CCCN=C(N)N)n3cc(C[C@@H](C)CC)nn3)CC2)n1,-20,·,·,·,·,-76,·,·
Cc1nc2ccc(S(=O)(=O)NC(C(=O)N3CCCC3)C(C)C)cc2s1 (stereo not drawn),·,2,1,6,-5,·,·,·
Cc1cccc(NC(=O)CN2CCSc3ccccc32)c1,·,2,7,2,2,0,·,·
O=C(O[C@H]1CC[C@@]23CCCN2C(=O)CCC[C@H]3C1)N1CCN(c2ccccc2)CC1,·,·,2,·,·,·,·,·
C#CCNC(=O)C[C@H]1C[C@@]2(C(=O)OC)C(=C[C@H](C3CCCC3)O[C@@H]2C)N(CCCCCCCC)C1=O,·,6,0,·,·,·,·,·
O=C(c1ccccc1)C(CN1CCCCC1)c1ccccc1 (stereo not drawn),·,4,4,-3,29*,·,21,95*
COC(=O)[C@]12CCCCC=C1N(CCc1ccc(OC)c(OC)c1)C(=O)[C@H](CC(=O)NCc1cccs1)C2,·,0,2,·,5,·,·,·
Cc1nn(-c2ccccc2)c2nc(-c3ccncc3)cc(C(=O)NCc3ccco3)c12,1,15,10,0,24*,-6,21,26*
CN1CCN(C(=S)c2cn(Cc3ccc(Br)cc3)c3ccccc23)CC1,1,-7,0,-3,28*,-3,8,3
CCOc1cc(/C=C2\CN(CC)C/C(=C\c3ccc(O)c(OCC)c3)C2=O)ccc1O,·,10,4,-7,83*,-3,94*,81*
CCOC(=O)C1CCN(Cc2cc(Cl)c3ccccc3c2O)CC1,·,·,·,-4,66*,2,20,55*
NCCSc1c(-c2ccc(Cl)cc2)[nH]c2ccccc12,-7,11,-3,6,17,2,·,·
COc1ccc(NC(=O)Nc2cc(C(C)(C)C)on2)cc1OC,-36,-4,0,-1,2,-1,·,·
CCOc1ccc(NC(=O)CN(C)C(=O)C2CC(=O)N(Cc3ccco3)C2)cc1OCC (stereo not drawn),-9,-1,3,-6,23*,-25,29*,24*
COc1ccc(-c2cc(NC(C)=O)c3ncc(-c4ccccc4)n3c2)c(OC)c1,·,8,0,·,4,·,·,·
Cc1ccc(C2CC(c3cccs3)=NN2C(=O)c2ccc(Br)o2)cc1 (stereo not drawn),-5,9,2,-1,25*,0,45*,58*
COc1ccc(OCC(O)CN2CCC(CN3C(=O)c4cccc5cccc(c45)C3=O)CC2)cc1 (stereo not drawn),-7,-4,-3,9,25*,-15,6,3
c1ccc(OCc2nnc(SCc3nc4ccccc4[nH]3)n2-c2ccccc2)cc1,·,2,-3,·,·,·,·,·
O=C(/C=C/c1ccc2c(c1)OCO2)c1cccnc1,0,6,9,-3,28*,-6,63*,54*
O=C(O)/C=C/C(=O)Nc1ccc(Oc2ccccc2)cc1,51,-1,0,-7,5,-1,·,·
COc1ccc(NC(=O)CSc2nnc(-c3ccccc3)n2Cc2ccco2)cc1OC,0,1,1,-1,1,-1,·,·
Cc1ccccc1-c1cnc(C(O)c2cccc(C)c2C)[nH]1 (stereo not drawn),·,1,-3,·,2,·,·,·
CC(=O)Cc1cc(O)c2ccccc2c1OC(=O)c1ccc(Br)cc1,-54,10,1,7,73*,-3,83*,13*
c1ccc(-c2nn(Cc3ncco3)c3ccccc23)cc1,·,·,-3,·,·,·,·,·
N=c1c(C(=O)NCc2ccco2)cc2c(=O)n3ccccc3nc2n1Cc1ccc(Cl)cc1,-27,0,14,-12,26*,1,14,23*
SMILES,ALR inh,rCAG binder,PRMT1 inh,Rtt109 HAT inh,ABHD5-PLIN5 inh,LANA-H2A inh,ABHD5-PLIN5 conf,HNF4 counter
Nc1nnnn1/N=C/C(Br)=C/c1ccccc1,-15,1,1,3,28*,7,54*,51*
CC1(C(=O)NC2CCN(Cc3ccccc3)CC2)CCN1Cc1ccc2ccccc2c1 (stereo not drawn),·,3,-4,·,6,·,·,·
Clc1ccc(Cl)c(OCCCCNCc2ccccc2)c1,-9,12,-3,21,27*,-1,5,1
COC(=O)C(=Cc1ccc(-c2ccsc2C(=O)OC)o1)C(=O)OC,2,-3,7,1,23*,1,24*,37*
Cc1ccc(CSCC2Nc3ccc(C(=O)N4CCN(c5cccc(C)c5)C(C)C4)cc3NC2=O)cc1 (stereo not drawn),14,·,·,·,·,1,·,·
CSc1nnc(NC(=O)c2nc(S(=O)(=O)Cc3ccccc3)ncc2Cl)s1,97*,19,6,-2,23*,·,69*,42*
C=C(C)c1cccc(C(C)(C)NC(=O)Nc2ccc(C)cn2)c1,·,-8,-2,8,-12,·,·,·
O=C1C(O)=C(O)C(=O)c2ccccc21,42,5,13,20,42*,13,7,67*
O=C(CSc1nc2ccccc2o1)N/N=C/c1ccc(C(=O)O)cc1,·,0,6,-16,0,3,·,·
O=C(OCC(=O)N1N=C(c2ccc(Cl)cc2)CC1c1ccco1)c1ccco1 (stereo not drawn),-3,-4,3,1,1,-4,·,·
CC1=CC(C)(C)Nc2ccc(OC(=O)c3ccco3)cc21,29,-1,9,-4,67*,-1,91*,91*
CCCS(=O)(=O)c1ncc(Cl)c(C(=O)Nc2ccc(S(=O)(=O)Nc3ncccn3)cc2)n1,68,4,20,3,33*,1,71*,86*
Cc1cc(C)c2sc(NC(=O)c3ccc([N+](=O)[O-])o3)nc2c1,-14,3,4,-9,-8,0,·,·
COc1cc2c(cc1OC)-c1cc(Nc3ccc(F)cc3)nc(=O)n1CC2,-3,1,1,-5,10,0,·,·
O=C(CSCc1ccccc1)NNc1c(F)c(F)cc(F)c1F,·,-5,2,-18,9,-2,·,·
